# TGFb inhibitor – inhibitors of TGF-b signaling. HepG2 CAGA-GFP TGF-b/SMAD3 reporter, GFP fluorescence, 18 h; TGF-beta stimulated, 500 pg/mL final. Potency, µM (series often up to 46.1 µM), for the others: top-dose activity, negative = inhibition, usual class: inhibitors. 1.2% of 410,000 active. AID 588855; further: on the % scale 0 is the no-effect control and ±100 the full control effect; nearly all actives have a fitted effect of over 65% in size
#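 Read-out: total well GFP (ex488/em500-530) summed from mean per-cell fluorescence. Cells: HEPG2 CAGA-GFP, 1% FBS DMEM, 18 h at 37 degrees C with 500 pg/mL final TGF-beta. Unstimulated wells served as the full-inhibition control; stimulated DMSO wells = 0%.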
# HT1080 IDH1KD tx – HT-1080 IDH1 knockdown cell toxicity (counter line) | Potency, µM (top dose mostly 46.1 µM), without a hit: at the highest dose activity, negative = toxicity, actives largely listed as cytotoxic | AID 686971 | HT-1080 IDH1 knockdown viability, ATP luminescence, 48 h | 2% of 360,000 active;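 further: 0% = DMSO wells and -100% = cell-free medium wells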
#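 CellTiter-Glo luminescence after 48 h compound exposure at 37 degrees C of IDH1-knockdown HT-1080 cells in 5% FBS RPMI. %Activity scaled between DMSO wells and cell-free media wells, with curves fitted and assigned curve classes.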
# DT40 TDP1 CPT – growth inhibition of DT40 Tdp1-/-;hTDP1 cells with camptothecin (screen for TDP1 inhibitors) | chicken DT40 Tdp1-/-;hTDP1 cells + 20 nM CPT, ATP luminescence, 48 h | Potency, µM (highest dose often 46.2 µM), for the others: at the highest dose activity change, negative = growth inhibition, hits mostly inhibitors | 12% of 420,000 active; further: on the % scale 0 is the no-effect control and ±100 the full control effect; nearly all actives have a fitted effect of over 55% in size
#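 Cell growth measured by CellTiter-Glo luminescence after a minimum 48 h, 37 C compound exposure with 20 nM CPT in Tdp1-knockout DT40 cells stably expressing hTDP1, seeded 400/well; qHTS titration format.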
# DT40 TDP1 no CPT – qHTS for Inhibitors of human tyrosyl-DNA phosphodiesterase 1 (TDP1): qHTS in cells in absence of CPT; DT40 Tdp1-/- hTDP1 cells, no CPT, ATP luminescence, 48 h; Potency, µM (titrated, usually from 46.2 µM), for inactives: at the top dose activity change, negative = growth inhibition, most hits filed as inhibitors; 15% of 420,000 active; further: on the % scale 0 is the no-effect control and ±100 the full control effect; nearly all actives have a fitted effect of over 55% in size
#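 No-CPT arm: Tdp1-/-;hTDP1 DT40 cells (400/well) plus compounds, incubated ≥48 hr at 37 °C. Readout CellTiter-Glo luminescence.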
# HT1080NT lethal – kills 2HG-producing HT-1080-NT fibrosarcoma cells | HT-1080-NT fibrosarcoma viability, CellTiter-Glo ATP luminescence, 48 h | Potency, µM (series often up to 46.1 µM), for inactives: top-dose activity, negative = less viability, hits mostly cytotoxic | 1.6% of 360,000 active | AID 686970;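 further: NT is the 2HG producing partner of a matched IDH1 knockdown line; 0% = DMSO-treated cells and -100% = media-only wells without cells; nearly all actives have a fitted effect of over 55% in size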
#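 Toxicity toward the 2HG-producing NT line was scored as %Activity, normalised to DMSO and no-cell wells, from CellTiter-Glo luminescence after 48 hours' treatment.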
# HepG2 tox – counter-screen for TGF-b inhibitors: cytotoxicity in HepG2 cells; HepG2 CAGA-GFP viability, ATP luminescence, 18 h; Potency, µM (series often up to 46.1 µM), for inactives: at the top dose activity change, negative = cytotoxicity, hits mostly cytotoxic; 0.76% of 410,000 active; AID 588856
#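 HepG2 CAGA-GFP cells (1000/well, DMEM with 1% FBS) received compound, then TGF-beta at 500 pg/mL final, and were incubated 18 hours at 37 degrees C. Viability was read by CellTiter-Glo luminescence. Media-only wells were set as complete cell-killing and DMSO as no toxicity.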
# Numbers without * were called inactive; ? = inconclusive; / = not tested or not shown; ! = a repeat was not active; [ ] = dose if it differs, or a comment. Compounds with a hit are over-represented: about 17% of the library has one in this group of screens. The call rests on the fitted dose curve; in most records, active means well fitted curve in the direction sought with a large enough effect; inconclusive means small, poorly fitted or top-dose-only effect, or another doubt; inactive means no such curve, though single readings can be large; an effect the other way counts as inactive or inconclusive. Potency means the concentration at half of the fitted maximal effect.
SMILES,TGFb inhibitor,HT1080 IDH1KD tx,DT40 TDP1 CPT,DT40 TDP1 no CPT,HT1080NT lethal,HepG2 tox
O=C(Nc1ccccc1)N1CCN(c2ccc(C(F)(F)F)cn2)CC1,29%,-6%,7.3µM*,23µM*,16%,-2%
O=C(O)CCc1c2ccc(=O)c(O)c-2oc2c(O)c(O)ccc12,-20%,/,-17%,-12%,/,-4%
CC(=O)C(Sc1ncnc2sc3c(c12)CCCC3)C(C)=O,9%,-25%,13µM*,?,?,-17%
COc1ccc(S(=O)(=O)Nc2cccc(-c3ccc4nncn4n3)c2)cc1,-11%,10µM*,3.7µM*,2.6µM*,16µM*,1%
CCCCc1cc(=O)oc2cc(OCC(=O)NCCN3CCOCC3)c(Cl)cc12,-13%,-6%,13µM*,18µM*,-12%,-3%
CC(=O)N1N=C(c2cccc(NS(=O)(=O)c3ccc(C)cc3)c2)CC1c1ccco1 (centres undefined),-15%,?,?,?,-4%,-5%
CCC(C)(C)n1nnnc1C(c1ccccc1)N1CCc2ccccc2C1 (centres undefined),0%,0%,?,23µM*,0%,8%
CN(c1ccc(OCCOc2ccccc2Cl)cc1)S(=O)(=O)c1ccccc1,4%,-10%,?,2.9µM*,-4%,0%
Cc1ccc(OCC(=O)Nc2nonc2-c2ccc(Br)cc2)cc1,-7%,/,-6%,-18%,/,-8%
CC1(C)CC(C(=O)NCCC(c2ccccc2)c2ccco2)CCO1 (centres undefined),4%,0%,?,-22%,-1%,-13%
COc1ccc2c(c1)[C@H]1[C@H](CO2)[C@H](c2ccccc2)[C@]2(C)C(=O)Nc3ccc(Cl)cc3C(=O)N12,-27%,-11%,18µM*,?,-8%,-27%
O=C1CCC(c2ccc3c(c2)CCC3)=NN1,2%,0%,-13%,-26%,0%,4%
COC(=O)c1ccc(-c2ccc(OC)c([C@H]3[C@H]4C=CC[C@@H](C)[C@@H]4C(=O)N3Cc3ccccc3)c2)cc1,-16%,-2%,5.8µM*,6.5µM*,-1%,-3%
CC(C)(C)c1ccc(NC(=O)N2CCCN(c3ccc([N+](=O)[O-])cn3)CC2)cc1,-6%,?,?,26µM*,-29%,9%
CCCS(=O)(=O)NCc1c(C)ncc2c1CCN(C(=O)c1cccc(-c3ccccc3F)c1)C2,/,/,7%[9.04 µM],?,/,/
COCCCNC(=O)C(=O)Nc1cc2c3c(c1)CCN3C(=O)CC2,-1%,7%,-2%,-6%,10%,-1%
COc1ccc(OC)c(NC(=O)C(=O)NNC(=O)COc2ccc(Br)cc2C)c1,?,0%,?,?,0%,-14%
O=C1C=CC(O)(c2cc(=O)c3c(O)cc(O)cc3o2)C=C1,4µM*,7.3µM*,0.37µM*,0.52µM*,7.3µM*,16µM*
Cc1ccc(NC(=O)CSc2ccc3c(c2)OCCO3)nc1,?,2%,-1%,-26%,0%,-20%
COc1cc2c3c(c1)C(C)CC(C)(C)N3C(=O)C2=O (centres undefined),62%,-3%,2.6µM*,5.2µM*,-5%,7%
CC1(C)SC2C(C(=O)O)N=C(Cc3ccccc3)N2C1C(=O)O (centres undefined),16%,10%,27%,0%,7%,21%
C[C@@H](c1ccccc1)N1C[C@@H](COCc2ccccc2)Oc2cc(N3CCC[C@H]3C(N)=O)ccc2S1(=O)=O,/,-24%,?,?,?,/
